Test results as given in PubChem BioAssay (NCATS).
Records with an inconclusive call do not appear. Values without a mark were called inactive. Calls of active or inactive are those of the source. Calls follow the shape of the dose curve; as a rule, active = well fitted curve in the direction sought with a large enough effect; inconclusive = small, poorly fitted or top-dose-only effect, or another doubt; inactive = no such curve, though single readings can be large; an effect the other way counts as inactive or inconclusive.

What was measured:
[1] = Quantitative highthroughput screen to assess conditional lethalithy of NOMO1 cells grown in RPMI1640 with dialyzed fetal bovine serum (RPMI+ds) (AID 1963877); also: nearly all actives have a fitted effect of over 30% in size;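 as to viability: series mostly up to about 46 µM; 100% = DMSO control wells and 0% = empty wells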
Outline: (§1)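 Each medium arm—HPLM with 10% dialyzed FBS, or RPMI1640 with 5 mM glucose and 10% untreated or dialyzed FBS—was screened against an 11-point, 3-fold compound titration for 48 h at 37 °C, with CellTiter-Glo luminescence as endpoint.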

[2] = Quantitative highthroughput screen to assess conditional lethalithy of P12 Ichikawa cells grown in Human Plasma-Like Medium with dialyzed fetal bovine serum (HPLM+ds) (AID 1963879); settings: Potency: viability; also: nearly all actives have a fitted effect of over 35% in size; as to viability: series mostly up to about 46 µM
Outline: as §1

[3] = Quantitative highthroughput screen to assess conditional lethalithy of P12 Ichikawa cells grown in RPMI1640 with dialyzed fetal bovine serum (RPMI+ds) (AID 1963880); settings: Potency: P12-Ichikawa viability; also: nearly all actives have a fitted effect of over 35% in size;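 as to viability: 100% = DMSO wells and 0% = empty wells on each plate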
Outline: as §1

[4] = Quantitative highthroughput screen to assess conditional lethalithy of SEM cells grown in Human Plasma-Like Medium with dialyzed fetal bovine serum (HPLM+ds) (AID 1963882); also: nearly all actives have a fitted effect of over 35% in size
Outline: as §1

[5] = Quantitative highthroughput screen to assess conditional lethalithy of SEM cells grown in RPMI1640 with dialyzed fetal bovine serum (RPMI+ds) (AID 1963884); also: nearly all actives have a fitted effect of over 35% in size;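 as to viability: series mostly up to about 46 µM; 100% = DMSO control wells and 0% = empty wells without cells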
Outline: as §1

[6] = Quantitative highthroughput screen to assess conditional lethalithy of NOMO1 cells grown in Human Plasma-Like Medium with dialyzed fetal bovine serum (HPLM+ds) (AID 1963878); also: nearly all actives have a fitted effect of over 35% in size;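 as to viability: 100% = DMSO wells and 0% = empty wells on each plate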
Outline: as §1

[7] = Quantitative highthroughput screen to assess conditional lethalithy of P12 Ichikawa cells grown in RPMI1640 with untreated serum (RPMI+s) (AID 1963881); settings: Potency: viability; also: nearly all actives have a fitted effect of over 35% in size;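 as to viability: series mostly up to about 46 µM; 100% = DMSO wells and 0% = empty wells without cells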
Outline: as §1

[8] = Quantitative highthroughput screen to assess conditional lethalithy of SEM cells grown in RPMI1640 with unreated serum (RPMI+s) (AID 1963883); also: nearly all actives have a fitted effect of over 35% in size
Outline: as §1

[9] = Cellular viability qHTS for adrenocortical cancer (ACC) cell line SW-13 (AID 1963989); settings: SW-13 ACC cells viability, CellTiter-Glo, 48 h; activity (max response): stronger effect = lower value; also: nearly all actives have a fitted effect of over 65% in size;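 as to activity (max response): cells grown in serum-free medium with ITS supplement; % is scaled to controls: 0 for no effect and ±100 for the full control effect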
Outline: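 Luminescent ATP read-out (CellTiter-Glo, 20 min at room temperature) measured metabolically competent SW-13 cells after 48 h compound treatment. Final concentrations spanned up to 46 uM; bortezomib served as positive control.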

[10] = Cellular viability qHTS for adrenocortical cancer (ACC) cell line NCI-H295R (AID 1963990); also: nearly all actives have a fitted effect of over 60% in size
Outline: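 IC50 and maximal efficacy derive from four-parameter logistic modelling of titration curves, with reads scaled between DMSO-only wells (0%) and doxorubicin hydrochloride (100% inhibition). Compounds spanned up to 46 uM over 48 h.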

[11] = Quantitative highthroughput screen to assess conditional lethalithy of NOMO1 cells grown in RPMI1640 with untreated serum (RPMI+s) (AID 1963876); also: nearly all actives have a fitted effect of over 35% in size
Outline: as §1
Potency is read from the fitted curve at half-maximal effect.

**Q.** Which results are given for `COc1ccc2c(c1)CN(C)CC2c1ccc(Cl)c(Cl)c1` (configuration not stated)?
**A.** Potency [1]: 9.35 µM (active); Potency [2]: inactive

**Q.** For `C[C@@H]1O[C@@H](O[C@@H]2C=C3CC[C@@H]4[C@@H](CC[C@]5(C)[C@H](c6ccc(=O)oc6)CC[C@@]45O)[C@@]3(C)CC2)[C@H](O)[C@H](O)[C@H]1O`, which Potency [1] is on record?
**A.** 0.0469 µM (active)

**Q.** And the Potency [3]?
**A.** 0.0235 µM (active)

**Q.** And the Potency [4]?
**A.** 0.0235 µM (active)

**Q.** And the Potency [5]?
**A.** 0.0372 µM (active)

**Q.** Which results are given for `CCN1C[C@]2(OC(=O)c3ccccc3NC(C)=O)CC[C@H](OC)[C@@]34[C@H]5CC6[C@@H](OC)C[C@](O)(C(C[C@@H]23)[C@@H]14)[C@@]5(O)[C@@H]6OC`?
**A.** Potency [1]: inactive; Potency [6]: inactive; Potency [2]: inactive; Potency [3]: inactive; Potency [7]: inactive; Potency [8]: 6.62 µM (active); Potency [5]: inactive; activity (max response) [9]: -5.39%; Potency [10]: inactive

**Q.** Which Potency [1] does the source give for `C[C@]12Cc3cn[nH]c3C[C@@H]1CC[C@@H]1[C@H]2CC[C@@]2(C)[C@H]1CC[C@]2(C)O` here?
**A.** inactive

**Q.** And the Potency [6]?
**A.** inactive

**Q.** And the Potency [2]?
**A.** inactive

**Q.** What about the Potency [3] of the same molecule?
**A.** inactive

**Q.** And the Potency [7]?
**A.** inactive

**Q.** What about the Potency [5] of the same molecule?
**A.** inactive

**Q.** With `C[C@@H]1[C@@H](CC(C[C@H]2O[C@@H]3O[C@]4(C)CC[C@@H]5[C@H](C)CC[C@@H]([C@H]2C)[C@@]35OO4)C[S+](=O)([O-])c2ccc(COC(=O)N(C)C)cc2)O[C@@H]2O[C@]3(C)CC[C@H]4[C@H](C)CC[C@@H]1[C@@]24OO3` (some centres not stated) as the molecule, how does the Potency [11] read?
**A.** 0.833 µM (active)

**Q.** And the Potency [6]?
**A.** 0.418 µM (active)

**Q.** What about the Potency [2] of the same molecule?
**A.** 3.32 µM (active)

**Q.** What about the Potency [8] of the same molecule?
**A.** 0.418 µM (active)

**Q.** What about the Potency [5] of the same molecule?
**A.** 0.418 µM (active)

**Q.** Which results are given for `COc1cc(C(=O)N2CC[C@@H](O)[C@@H](N)C2)cc2nc(-c3cc4ccccc4n3CC3CC3)n(C)c12`?
**A.** Potency [1]: 1.17 µM (active); Potency [7]: 1.05 µM (active); Potency [5]: 0.831 µM (active)

**Q.** Which activity (max response) [9] does the source give for `COc1cc(CC#N)cc(OC)c1OC` here?
**A.** 12%

**Q.** And the Potency [10]?
**A.** inactive

**Q.** For `O=C1C(I)=CC(=C(c2cc(I)c(O)c(I)c2)c2ccccc2C(=O)O)C=C1I`, which Potency [10] is on record?
**A.** 20.6 µM (active)

**Q.** What does the source list for `COc1cc(C)[nH]c(=O)c1CNC(=O)c1c(C)n([C@H](C)C2CCN(CC(F)(F)F)CC2)c2ccccc12`?
**A.** activity (max response) [9]: 8.69%; Potency [10]: inactive

**Q.** With `CCCCC(CC)COC(=O)c1ccccc1C(=O)OCC(CC)CCCC` (configuration not stated) as the molecule, how does the activity (max response) [9] read?
**A.** 14%

**Q.** What about the Potency [10] of the same molecule?
**A.** inactive

**Q.** With `CC(C)[N+](C)(CCC(C(N)=O)(c1ccccc1)c1ccccc1)C(C)C` as the molecule, how does the activity (max response) [9] read?
**A.** 1.8%

**Q.** And the Potency [10]?
**A.** inactive

**Q.** With `CCC1(CCC(C)C)C(=O)NC(=O)NC1=O` as the molecule, how does the Potency [10] read?
**A.** inactive

**Q.** What does the source list for `COc1ccc2c(C(=O)c3ccc(Cl)cc3)c(C)n(CC(=O)O)c2c1`?
**A.** activity (max response) [9]: 8.1%; Potency [10]: inactive

**Q.** Which Potency [10] does the source give for `C=CCOC(Cn1ccnc1)c1ccc(Cl)cc1Cl` (configuration not stated) here?
**A.** inactive

**Q.** Which results are given for `CC(CCc1ccccc1)NC(C)C(O)c1ccc(O)cc1` (configuration not stated)?
**A.** activity (max response) [9]: -14.3%; Potency [10]: inactive

**Q.** With `C=CC[C@]1(O)CC[C@H]2[C@@H]3CCC4=CC(=O)CCC4=C3C=C[C@@]21C` as the molecule, how does the Potency [10] read?
**A.** inactive

**Q.** With `O=c1[nH]c2ccccc2n1C1CCN(CCCC(c2ccc(F)cc2)c2ccc(F)cc2)CC1` as the molecule, how does the Potency [10] read?
**A.** 23.1 µM (active)

**Q.** Which activity (max response) [9] does the source give for `CC(=O)N1N=C(c2ccc(N)cc2)c2cc3c(cc2C[C@H]1C)OCO3` here?
**A.** -25.9%

**Q.** And the Potency [10]?
**A.** inactive

**Q.** Which Potency [10] does the source give for `CC(C(O)c1ccccc1)N(C)C/C=C/c1ccccc1` (configuration not stated) here?
**A.** inactive

**Q.** Which Potency [9] does the source give for `CC(=O)[O][Hg][c]1ccccc1` here?
**A.** 1.3 µM (active)

**Q.** What about the Potency [10] of the same molecule?
**A.** 1.46 µM (active)

**Q.** For `Nc1ccc([As](=O)(O)O)cc1`, which activity (max response) [9] is on record?
**A.** 13.3%

**Q.** And the Potency [10]?
**A.** inactive

**Q.** Which activity (max response) [9] does the source give for `COP(=O)(OC)OC=C(Cl)Cl` here?
**A.** 13.5%

**Q.** What about the Potency [10] of the same molecule?
**A.** inactive

**Q.** With `Cc1cccc(Cc2cnc[nH]2)c1C` as the molecule, how does the activity (max response) [9] read?
**A.** -10.7%

**Q.** What about the Potency [10] of the same molecule?
**A.** inactive

**Q.** Which activity (max response) [9] does the source give for `O=C1CN=C(c2ccccc2)c2cc([N+](=O)[O-])ccc2N1` here?
**A.** -7.73%

**Q.** And the Potency [10]?
**A.** inactive

**Q.** For `CC(C)(NC(=O)O[C@@H]1CN2CCC1CC2)c1csc(-c2ccc(F)cc2)n1`, which Potency [10] is on record?
**A.** inactive

**Q.** With `CCC(=O)C(CCN(C)C)(c1ccccc1)c1ccccc1` as the molecule, how does the activity (max response) [9] read?
**A.** -1.08%

**Q.** And the Potency [10]?
**A.** inactive

**Q.** Which Potency [10] does the source give for `O=c1oc2ccccc2c(O)c1C(CC(O)c1ccc(-c2ccc(Br)cc2)cc1)c1ccccc1` (configuration not stated) here?
**A.** 18.4 µM (active)

**Q.** With `CC#C[C@]1(O)CC[C@H]2[C@@H]3C[C@H](C)C4=CC(=O)CC[C@]4(C)[C@H]3CC[C@@]21C` as the molecule, how does the Potency [10] read?
**A.** 8.2 µM (active)

**Q.** For `CCCOC(=O)Cc1ccc(OCC(=O)N(CC)CC)c(OC)c1`, which Potency [10] is on record?
**A.** inactive

**Q.** For `CC(=O)O[C@@]12CO[C@@H]1C[C@H](O)[C@@]1(C)C(=O)[C@H](O)C3=C(C)[C@@H](O)C[C@@](O)([C@@H](OC(=O)c4ccccc4)[C@H]21)C3(C)C`, which Potency [10] is on record?
**A.** inactive

**Q.** With `C[C@@H]1CN(Cc2ccc(F)cc2)CCN1C(=O)COc1ccc(Cl)cc1NC(N)=O` as the molecule, how does the Potency [9] read?
**A.** 5.01 µM (active)

**Q.** And the Potency [10]?
**A.** 20 µM (active)

**Q.** For `COP(=S)(OC)SCN1C(=O)c2ccccc2C1=O`, which activity (max response) [9] is on record?
**A.** 6.58%

**Q.** What about the Potency [10] of the same molecule?
**A.** inactive

**Q.** With `CCCCC/C=C\C/C=C\C/C=C\C/C=C\CCCC(=O)NCC(=O)O` as the molecule, how does the Potency [10] read?
**A.** inactive

**Q.** For `CC(C)[C@]12O[C@H]1[C@@H]1O[C@@]13[C@@]1(C)CCC4=C(COC4=O)[C@@H]1C[C@@H]1O[C@@]13C2=O`, which Potency [9] is on record?
**A.** 0.141 µM (active)

**Q.** What about the Potency [10] of the same molecule?
**A.** 0.631 µM (active)

**Q.** For `C[C@]12CC[C@H]3[C@@H](CCC4=CC(=O)CC[C@@H]43)[C@@H]1CC[C@@H]2OC(=O)CCc1ccco1`, which activity (max response) [9] is on record?
**A.** -19.1%

**Q.** And the Potency [10]?
**A.** 18.4 µM (active)

**Q.** For `C#C[C@]1(O)CC[C@H]2[C@@H]3CCC4=CC(=O)CC[C@]4(C)[C@H]3CC[C@@]21C`, which activity (max response) [9] is on record?
**A.** 3.93%

**Q.** What about the Potency [10] of the same molecule?
**A.** inactive

**Q.** With `C[C@@H]1CC2=CC(=O)CC[C@@H]2[C@H]2CC[C@@]3(C)[C@@H](CC[C@]3(C)O)[C@@H]21` as the molecule, how does the Potency [10] read?
**A.** inactive

**Q.** With `Cc1c(Cl)c(=O)oc2cc(OP(=O)(OCCCl)OCCCl)ccc12` as the molecule, how does the activity (max response) [9] read?
**A.** -15.3%

**Q.** What about the Potency [10] of the same molecule?
**A.** inactive

**Q.** With `O=C1NCN(c2ccccc2)C12CCN(CCCOc1ccc(F)cc1)CC2` as the molecule, how does the Potency [10] read?
**A.** inactive

**Q.** For `Cn1c(/C=C/CO)c(CO)c2c1C(=O)C=C(N1CC1)C2=O`, which activity (max response) [9] is on record?
**A.** -6.24%

**Q.** And the Potency [10]?
**A.** inactive

**Q.** With `COc1nn(CSP(=S)(OC)OC)c(=O)s1` as the molecule, how does the Potency [9] read?
**A.** 31.6 µM (active)

**Q.** And the Potency [10]?
**A.** 25.1 µM (active)

**Q.** Which results are given for `O=C(CBr)N1CC([N+](=O)[O-])([N+](=O)[O-])C1`?
**A.** activity (max response) [9]: 7.48%; Potency [10]: inactive

**Q.** What does the source list for `CC(C)=CCOc1c2occc2cc2ccc(=O)oc12`?
**A.** activity (max response) [9]: -12.5%; Potency [10]: inactive

**Q.** Which Potency [10] does the source give for `CC(N[C@H]1C[C@@H]1c1ccccc1)c1ccc2c(c1)OCCO2` (some centres not stated) here?
**A.** inactive

**Q.** Which activity (max response) [9] does the source give for `C[C@H](CN1CCOCC1)C(C(=O)N1CCCC1)(c1ccccc1)c1ccccc1` here?
**A.** -12.8%

**Q.** And the Potency [10]?
**A.** inactive
